# Rows were chosen to be rich in hits. Some 32% of all compounds tested hit in one or more screens of this group.
# CYP2C9 inh: inhibitors of human CYP2C9; P11712; CYP2C9 Supersomes, luciferin-H conversion, luminescence; inhibition, % at 5 µM; hit rate 20% among 96,000; AID 777;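 active = blocking of liver enzyme CYP2C9 beyond about 50% at 5 µM, limit read from the data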
# Target sequence (P11712 whole entry, looked up): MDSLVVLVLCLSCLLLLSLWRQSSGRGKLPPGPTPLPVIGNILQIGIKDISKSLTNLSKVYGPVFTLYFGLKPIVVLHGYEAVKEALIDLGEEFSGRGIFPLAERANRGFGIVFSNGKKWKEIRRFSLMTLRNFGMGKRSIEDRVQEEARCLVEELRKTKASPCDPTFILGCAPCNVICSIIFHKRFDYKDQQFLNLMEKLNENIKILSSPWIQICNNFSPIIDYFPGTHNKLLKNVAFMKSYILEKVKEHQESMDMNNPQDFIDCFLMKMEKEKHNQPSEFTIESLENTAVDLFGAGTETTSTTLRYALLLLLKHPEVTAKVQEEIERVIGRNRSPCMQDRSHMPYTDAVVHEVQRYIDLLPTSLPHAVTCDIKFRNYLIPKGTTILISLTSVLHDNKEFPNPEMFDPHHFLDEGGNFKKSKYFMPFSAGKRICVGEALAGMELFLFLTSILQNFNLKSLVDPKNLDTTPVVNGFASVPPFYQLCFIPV
# PostGolgi ctrl: growth of the yeast control strain, post-Golgi counter-screen | efflux-deficient yeast background strain, growth absorbance A615, 16 h | inhibition, % at 10 µM | AID 738 | hit rate 5% among 98,000
# CYP2C19 inh: human CYP2C19 inhibition. hit rate 21% among 96,000. P33261. CYP2C19 Supersomes, luciferin-H EGE luminescence, 30 min. inhibition, % at 5 µM. AID 778;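 active = CYP2C19 inhibition above a set limit at 5 µM in the primary screen, cut at about 50% in these data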;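 also: plate controls were negative control wells for no effect and 2.5 mM tranylcypromine positive control for full effect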
# CYP2C19 activ: cytochrome P450 2C19 (human) activation. recombinant CYP2C19, luciferin-H EGE luminescence; stronger effect = higher value; 0 = fully inhibited enzyme, 1 = untreated enzyme. 96,000 tested, under 10 active. activation factor at 5 µM. AID 1025;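 active = activation factor of at least 2 at 5 µM in the primary screen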;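 also: 0 = wells with 2.5 mM tranylcypromine and 1 = vehicle-only wells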
# PostGolgi yeast: growth inhibition of a yeast mutant, post-Golgi transport screen; inhibition, % at 10 µM; hit rate 0.9% among 98,000; AID 739; post-Golgi transport phenotypic cell assay;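 also: yeast cells grown in 1536-well plates; yeast grown about 18 h at 30C before absorbance read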
# CYP2C9 activ: increases human cytochrome P450 2C9 activity; activation factor at 5 µM; P11712; recombinant CYP2C9, luciferin-H conversion, luminescence; stronger effect = higher value; factor 1 = untreated enzyme, 0 = blocked; AID 1024; hit rate 1.4% among 96,000;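 active = activation factor of 2 or more for CYP2C9 at a 5 µM dose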;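 also: 0 = sulfaphenazole-blocked wells and 1 = vehicle-only wells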
# Active calls of the source: *; / = not tested or not shown. Rule as the data show it, unless noted: active = inhibition above about 30%; inactive = the rest.
SMILES,CYP2C9 inh,PostGolgi ctrl,CYP2C19 inh,CYP2C19 activ,PostGolgi yeast,CYP2C9 activ
Cc1[nH]n(-c2ccccc2)c(=O)c1Sc1ccc(Cl)cc1,86*,35*,52*,0.5,-3,0.1
CC(=O)Nc1ccc(C(=S)NCc2ccco2)cc1,13,-7,33,0.7,12,0.9
O=C1C=C(c2ccccc2)C(=O)N1Nc1ccccc1,28,30,17,0.8,104*,0.7
Cc1ccc(Oc2c(C=O)c3ccccc3n2C)cc1,-3,33*,68*,0.3,7,1
COc1ccc(CC(=O)OCC(=O)NC(=O)NC(C)C)cc1,4,13,-3,1,-7,1
O=C(NCc1ccco1)Nc1ccc2snnc2c1,86*,1,83*,0.2,5,0.1
CCCCCCSC1=C(C#N)C(c2ccccc2)CC(=O)N1 (stereo not given),18,57*,23,0.8,36*,0.8
Cc1cc(C)n2nc(C(=O)OCCOc3cccc(Br)c3)nc2n1,11,0,19,0.8,-5,0.9
COc1ccc(C)cc1S(=O)(=O)N(C)CC(=O)Nc1ccccc1,90*,5,91*,0.1,-4,0.1
CCCCN(CCCC)Cc1cc2ccccc2c2c1COC2,29,-3,4,1,0,0.7
OCC#CCSc1nnc(-c2ccc(Br)cc2)o1,24,-1,60*,0.4,1,0.8
CC1CCCC(C)N1C(=O)Nc1cccc(Cl)c1 (stereo not given),2,6,40,0.6,3,1
CCN(c1ccccc1)S(=O)(=O)c1ccc(OCC(=O)Nc2cc(C)on2)cc1,67*,3,16,0.8,10,0.3
CC1Cc2ccccc2N1C(=O)C1CCN(S(=O)(=O)Cc2ccccc2)CC1 (stereo not given),8,18,21,0.8,-3,0.9
Cc1cc(C)nc(NC(=O)CSc2nnnn2-c2ccccc2)n1,-45,8,52*,0.5,5,1.5
CC(C)(C)NC(=O)c1ccc2c(c1)C(=O)N(C1CCCCC1)C2=O,39,21,57*,0.4,9,0.6
Cn1c(=O)[nH]c(=O)c2c1nc(NCCCn1ccnc1)n2CCOc1ccccc1,98*,3,99*,0,1,0
CCCCn1c(=O)n(Cc2cccc(F)c2)c(=O)c2c1ncn2Cc1ccco1,11,39*,11,0.9,-10,0.9
COC(=O)c1ccc(/C=N/n2cnnc2)cc1,29,-6,47,0.5,1,0.7
Cn1c(=O)c2c(nc(Oc3ccc4c(c3)OCO4)n2Cc2ccc(Cl)cc2)n(C)c1=O,27,1,-6,1.1,2,0.7
Cc1ccc(C(=O)NCc2occc2C(=O)O)o1,-5,-3,1,1,34*,1
COc1ccc(N2CCN(C(=O)CCCn3c(=O)[nH]c4cc(Cl)ccc4c3=O)CC2)cc1,53*,15,29,0.7,6,0.5
COc1ccc(OC)c(C(=O)CN2C(=O)NC(C)(c3ccccc3)C2=O)c1 (stereo not given),-96,19,99*,0,8,2*
COc1ccc(CN(C)C(c2ccccc2)c2nnnn2-c2ccccc2C)c(OC)c1C (stereo not given),79*,17,94*,0.1,-4,0.2
O=C(c1cccc(S(=O)(=O)NCc2ccccc2)c1)N1CCN(Cc2ccccc2)CC1,30,2,65*,0.4,13,0.7
SMILES,CYP2C9 inh,PostGolgi ctrl,CYP2C19 inh,CYP2C19 activ,PostGolgi yeast,CYP2C9 activ
CC(C)CNC(=O)c1ccccc1Oc1ccccc1,40,3,75*,0.2,25,0.6
CCOC(=O)c1c(-c2cccs2)csc1NC(=O)CCCC(=O)O,40,14,1,1,-3,0.6
COC(=O)c1cc(=O)n(CCc2ccccc2)c(=Nc2ccc(F)cc2)s1,40,10,-1,1,-7,0.6
Cc1ccc(S(=O)(=O)N(C)CC(=O)Nc2ccccc2)cc1,-27,1,63*,0.4,-6,1.3
Cc1cccc(Cn2c(CN3CCN(Cc4ccccc4)CC3)nc3c2c(=O)[nH]c(=O)n3C)c1,7,7,8,0.9,-2,0.9
CCN1CCN(c2nc(C)nc3c2sc(=S)n3C)CC1,9,10,-5,1,0,0.9
CCCCn1c(SCC(=O)Nc2cc(C)on2)nc2c1c(=O)n(C)c(=O)n2C,32,-2,17,0.8,-10,0.7
CCCCCCC1CC(CSc2ncn[nH]2)OC1=O (stereo not given),67*,4,91*,0.1,2,0.3
COc1cc(-n2c(=O)c3ccccc3n(Cc3ccccc3)c2=O)cc(OC)c1OC,-19,15,62*,0.4,4,1.2
COc1cc(CN2CCC(C(=O)N3CCC(C)CC3)CC2)cc(Br)c1O,-24,5,17,0.8,-10,1.2
CCCCOc1ccc(S(=O)(=O)N2CCCCCC2)cc1,94*,18,93*,0.1,8,0.1
CO/N=C/c1ccc(Sc2ccccc2)c([N+](=O)[O-])c1,74*,7,16,0.8,2,0.3
CCc1noc2c1/C(=N\O)CC(c1ccccc1)C2 (stereo not given),72*,22,76*,0.2,5,0.3
CC1CC(C)CN(S(=O)(=O)c2ccc(NC(=O)C3COc4ccccc4O3)cc2)C1 (stereo not given),/,38*,/,/,3,/
Cn1c(Oc2ccc3c(c2)OCO3)nc2c1c(=O)n(Cc1ccccc1)c(=O)n2C,-4,31*,9,0.9,5,1
Cc1c(F)cccc1NS(=O)(=O)c1ccccc1C#N,29,5,59*,0.4,-3,0.7
Fc1ccc(-c2csc3nnc(SCc4cccnc4)n23)cc1,10,4,83*,0.2,-5,0.9
CCOC(=O)N1CCC(NC(=O)c2cn(-c3ccc(OC)cc3)c(=O)c3ccccc23)CC1,90*,13,91*,0.1,-7,0.1
COc1cc(C)nc(N2CCC(C(=O)NC3CCCCC3)CC2)n1,28,12,46,0.5,-4,0.7
CNC(=O)c1c(C)nc(SCC(=O)NCc2ccc(OC)cc2)c(C#N)c1-c1ccco1,24,4,2,1,4,0.8
Cc1cc(C)n2nc(SCC(=O)N/N=C/c3ccc(F)cc3)nc2n1,-3,16,25,0.8,-9,1

# Compound activity from PubChem.
